target: Follistatin-related protein 3 (Homo sapiens) (UniProt O95633); assay: compounds binding follistatin-related protein 3 – biochemical, small-molecule microarray, 635 nm fluorescence, primary screen (AID 1105); details: FSTL3 binding, higher = more signal;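 further: score merges emission near 667 nm and signal to noise per printed spot across three slides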
Sequence (O95633 whole entry, looked up): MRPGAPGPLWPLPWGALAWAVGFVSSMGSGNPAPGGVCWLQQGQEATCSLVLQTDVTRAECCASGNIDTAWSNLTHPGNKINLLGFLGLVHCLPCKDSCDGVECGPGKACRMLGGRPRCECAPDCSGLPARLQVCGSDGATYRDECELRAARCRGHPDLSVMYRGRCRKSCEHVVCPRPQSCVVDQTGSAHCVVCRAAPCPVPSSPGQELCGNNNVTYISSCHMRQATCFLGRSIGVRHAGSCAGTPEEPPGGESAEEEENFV

Row | Compound | composite z-score
1 | CC(C)CN1C(=O)[C@@]2(c3ccc([N+](=O)[O-])cc3)CC(=O)N(CC34CC5CC(CC(C5)C3)C4)[C@@H]2c2ccc(CO)cc21 | -1.09
2 | C=C(CCCC)/C(=C/C[C@@H](OC(C)=O)c1ccc(CO)o1)c1cc(C(=O)OC)ccc1OC | 1.4
3 | COC(=O)C1(Cc2ccccc2)C=C2C(=C(C(C)C)C(=O)C2C)CN1 (configuration not stated) | -0.482
4 | COc1ccc([Si](C)(C)[C@@H]2[C@@H](CCO)O[C@]3(C(=O)N(Cc4cccc(N5C(=O)c6cccc7cccc5c67)c4)c4ccccc43)[C@H]2C)cc1 | -0.339
5 | C=CCC(OC(C)=O)[C@@H]1[C@@H](N(Cc2cc3ccccc3o2)C(=O)Cc2ccc(F)cc2)c2cc(OCCCO)ccc2N1C(=O)c1ccc2ccccc2n1 (some centres not stated) | -0.255
6 | C=CCOC(=O)[C@@H]1[C@H]2C(=O)O[C@H](c3ccccc3)[C@H](c3ccccc3)N2[C@H](c2ccc(OCCOC(=O)[C@H]3C[C@H]4C(=O)N[C@@H](CCCC[N+](C)(C)C)C(=O)N4[C@H]3c3ccc(O)cc3)cc2)[C@@]12C(=O)Nc1ccc(I)cc12 | 1.51
7 | [N-]=[N+]=Nc1ccccc1[C@@H]1OC(c2ccc(OCCCO)cc2)=N[C@]1(CCS(=O)(=O)c1ccccc1)C(=O)NCCN1CCOCC1 | 0.374

target: Dickkopf-related protein 1 (Homo sapiens) (UniProt O94907); assay: small molecules binding DKK1 protein – biochemical, small-molecule microarray, 635 nm fluorescence scan, primary screen (AID 1106); details: higher = more signal;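 further: score merges emission near 667 nm with signal to noise over three replicate slides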
Sequence (O94907 whole entry, looked up): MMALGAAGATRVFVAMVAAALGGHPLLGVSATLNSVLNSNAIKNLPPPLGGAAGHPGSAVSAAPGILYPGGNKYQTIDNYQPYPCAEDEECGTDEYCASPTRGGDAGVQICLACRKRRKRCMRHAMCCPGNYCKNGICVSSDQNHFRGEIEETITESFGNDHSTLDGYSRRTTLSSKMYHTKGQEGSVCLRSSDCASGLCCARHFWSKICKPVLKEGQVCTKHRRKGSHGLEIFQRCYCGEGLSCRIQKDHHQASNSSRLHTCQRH

Row | Compound | composite z-score
8 | CC(C)(C)OC(=O)CC[C@]1(C(=O)NCCN2CCOCC2)N=C(c2ccc(OCCCO)cc2)O[C@H]1c1ccccc1 | -1.02
9 | C=CC[C@@]12N=C(c3ccc(OCCCO)cc3)O[C@@H]1c1ccccc1N(CCS(=O)(=O)c1ccccc1)C2=O | 0.571
10 | CCOC(=O)C[C@H]1[C@H](OC(=O)c2ccccc2-c2ccccc2)[C@@H](NC(=O)CC(C)C)c2cc(OCCCO)ccc2N1C(=O)c1ccc2ccccc2n1 | 0.45
11 | COc1ccc(C(O)C2C=CC3C(=O)N(c4ccccc4)C(=O)C3N2Nc2ccccc2)cc1OCc1ccccc1 (configuration not stated) | -0.0662
12 | NCCCCCNC(=O)[C@@H]1C[C@@H]2C(=O)N[C@@H](CCCCN)C(=O)N2[C@@H]1c1cccc(OCCO)c1 | 0.969
13 | CCCCC(CC)C(O)C1C=CC2C(=O)N(c3ccccc3)C(=O)C2N1Nc1ccc([N+](=O)[O-])cc1 (configuration not stated) | 0.155
14 | CC(C)(C)OC(=O)CC[C@]1(C(=O)O)N=C(c2ccc(OCCCO)cc2)O[C@H]1c1ccccc1CN=[N+]=[N-] | -0.134
15 | C=C(/C(=C/C[C@@H](OC(=O)c1ccncc1)c1ccccc1OCCO)c1cc(C(=O)OC)ccc1OC)C(C)C | 0.328
16 | O=C1O[C@@H](c2ccccc2)[C@@H](c2ccccc2)N2[C@@H](c3ccccc3OCCO)[C@]3(C(=O)Nc4ccccc43)[C@@H](C(=O)NC[C@H](O)c3ccccc3)[C@H]12 | -0.547
17 | COCCOC(=O)N1C(=O)[C@@]2(c3cc(C#CC4(O)CCCCCC4)ccc31)[C@H](c1ccccc1OCCO)N1[C@H](c3ccccc3)[C@H](c3ccccc3)OC(=O)[C@H]1[C@@H]2C(N)=O | 1.06
18 | O=c1cccc(-c2cccc(Cl)c2)o1 | -0.0521
19 | COCCOC(=O)N1C(=O)[C@@]2(c3cc(C#CC4=CCCCC4)ccc31)[C@H](C(=O)N1CCN(c3ncccn3)CC1)[C@H]1C(=O)O[C@H](c3ccccc3)[C@H](c3ccccc3)N1[C@@H]2c1ccc(O)cc1 | 0.496
20 | COCC(=C=CC[C@H](O)c1ccc(OCCO)cc1)C[C@H](O)COCc1ccccc1 | 0.462
21 | C=C[C@@H](COC(C)=O)NS(=O)(=O)c1ccc(Br)cc1 | 0.77
22 | O=C1C2C=CC(C(O)c3cc(C(F)(F)F)cc(C(F)(F)F)c3)N(Nc3ccc([N+](=O)[O-])cc3)C2C(=O)N1c1ccccc1 (configuration not stated) | -0.246
23 | CC(=O)NCCCC[C@@H]1NC(=O)[C@@H]2C[C@H](C(=O)O)[C@H](c3ccc(O)cc3)N2C1=O | -1.46
24 | COCCOC(=O)N1C(=O)[C@@]2(c3cc(C#CC4=CCCCC4)ccc31)[C@H](c1ccc(O)cc1)N1[C@H](c3ccccc3)[C@H](c3ccccc3)OC(=O)[C@H]1[C@@H]2C(=O)Nc1nc2ccccc2s1 | 0.45
25 | CC(C)CNC(=O)[C@@H]1c2ccccc2C(=O)N(Cc2cc(F)cc(C(F)(F)F)c2)[C@H]1c1ccc(CO)cc1 | 0.258

Row | Compound | composite z-score
26 | C=C(C(=O)CC[C@H](OC(C)=O)c1cccc(OCCO)c1)C(C)C | -1.07
27 | O=C1O[C@@H](c2ccccc2)[C@@H](c2ccccc2)N2[C@@H](c3ccc(O)cc3)[C@]3(C(=O)Nc4ccc(C#CCCO)cc43)[C@@H](C(=O)NC[C@H](O)c3ccccc3)[C@H]12 | -1.26
28 | CCCN1C(=O)[C@]2(Cc3ccccc3)N=C(c3ccc(OCCCO)cc3)O[C@@H]2c2ccccc21 | 0.223
29 | C[C@H]1C2=C3C(CC[C@H]4C(OCc5ccc(F)cc5C(F)(F)F)OC[C@](C)([C@@H]34)N(C(=O)OC(C)(C)C)C2)C2COC(=O)OCC21 (some centres not stated) | -0.648
30 | O=C1c2ccccc2[C@](Cc2ccccc2I)(C(=O)NCCN2CCOCC2)[C@H](c2ccc(CO)cc2)N1Cc1ccccc1 | 0.352
31 | COC(=O)[C@@]1(Cc2ccc(OC)cc2)[C@H]2c3cc(C(=O)N(C)C)n(Cc4nc5ccccc5[nH]4)c3C[C@H]2CN1C(=O)c1ccccc1 | -0.463
32 | C[C@]1(C(=O)NC2CC2)c2ccccc2C(=O)N(Cc2ccc(OC(F)(F)F)cc2)[C@H]1c1ccc(CO)cc1 | -0.758
33 | CN(C)CCCNC(=O)[C@@H]1c2ccccc2C(=O)N(CC23CC4CC(CC(C4)C2)C3)[C@H]1c1ccc(CO)cc1 | 0.872
34 | CC1CC/C=C\[C@H]2OC34C=CCN(C(C)C)C(=O)[C@H]3N(CCCCCO)C(=O)[C@@H]4C2C(=O)O1 (some centres not stated) | -1.73
35 | C=CCOC(=O)[C@H]1[C@@H]2C(=O)O[C@@H](c3ccccc3)[C@@H](c3ccccc3)N2[C@@H](c2ccc(OCCOC(=O)[C@H]3C[C@H]4C(=O)N[C@@H](Cc5ccccc5)C(=O)N4[C@H]3c3cccc(OCCO)c3)cc2)[C@]12C(=O)Nc1ccc(I)cc12 | 0.759
36 | CC(C)CN1C(=O)[C@@]2(c3ccc([N+](=O)[O-])cc3)CC(=O)N(CC34CC5CC(CC(C5)C3)C4)[C@@H]2c2ccc(CO)cc21 | -1.48
37 | C=C(CCCC)/C(=C/C[C@@H](OC(C)=O)c1ccc(CO)o1)c1cc(C(=O)OC)ccc1OC | 0.543
38 | COC(=O)C1(Cc2ccccc2)C=C2C(=C(C(C)C)C(=O)C2C)CN1 (configuration not stated) | -1.41
39 | COc1ccc([Si](C)(C)[C@@H]2[C@@H](CCO)O[C@]3(C(=O)N(Cc4cccc(N5C(=O)c6cccc7cccc5c67)c4)c4ccccc43)[C@H]2C)cc1 | -0.411
40 | C=CCC(OC(C)=O)[C@@H]1[C@@H](N(Cc2cc3ccccc3o2)C(=O)Cc2ccc(F)cc2)c2cc(OCCCO)ccc2N1C(=O)c1ccc2ccccc2n1 (some centres not stated) | 0.0645
41 | C=CCOC(=O)[C@@H]1[C@H]2C(=O)O[C@H](c3ccccc3)[C@H](c3ccccc3)N2[C@H](c2ccc(OCCOC(=O)[C@H]3C[C@H]4C(=O)N[C@@H](CCCC[N+](C)(C)C)C(=O)N4[C@H]3c3ccc(O)cc3)cc2)[C@@]12C(=O)Nc1ccc(I)cc12 | 1.03
42 | [N-]=[N+]=Nc1ccccc1[C@@H]1OC(c2ccc(OCCCO)cc2)=N[C@]1(CCS(=O)(=O)c1ccccc1)C(=O)NCCN1CCOCC1 | -0.0291

— PubChem BioAssay
